CtBP-E1A inh: CtBP/E1A binding inhibition | 0.49% of 340,000 active | AlphaScreen GST-E1A/His-CtBP binding, 1536-well; active compounds read low | AID 651724 | activity change, % (test concentration not listed); in the data active = activity change below about -65%; inconclusive = mostly about -30% to -63%
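Protein mix (5X: 125 nM each GST-E1A, His-CtBP) was incubated with pinned compound 2 h at 37 deg C in dark, in 50 mM Tris pH 8.0 buffer with 300 mM NaCl. Glutathione donor and nickel acceptor beads followed; AlphaScreen signal read after 1 h.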
DT40 TDP1 no CPT: qHTS for Inhibitors of human tyrosyl-DNA phosphodiesterase 1 (TDP1): qHTS in cells in absence of CPT; Potency, µM (highest dose often 46.2 µM), for the others: top-dose activity change, negative = growth inhibition, hits mostly inhibitors; 15% of 420,000 active; DT40 Tdp1-/- hTDP1 cells, no CPT, ATP luminescence, 48 h; note: potency is the fitted concentration of half-maximal effect; nearly all actives have a fitted effect of over 55% in size
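Stably hTDP1-transfected Tdp1-null chicken DT40 cells were treated with library compounds minus camptothecin and grown for at least 48 hr at 37 °C, after which cellular ATP was quantified by luminescence.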
IL1B secr inh: inflammasome signaling inhibition, IL-1 beta readout | THP-1 LPS/ATP IL-1B secretion, AlphaLISA, 16 h; active compounds read low | activity change, % at 57.5 µM | 4.7% of 360,000 active | AID 743279; in the data active = activity change below about -50%; inconclusive = mostly about -30% to -49%
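THP-1 cells pretreated 1 hr with compounds (up to 57.5 uM final), then stimulated with LPS (250 ng/mL final) plus ATP (1.25 mM final); secreted IL-1B measured by AlphaLISA after 16 hr, decreased signal indicating inhibition.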
Six1-Eya2 blk: Six1/Eya2 interaction inhibition. 0.56% of 360,000 active. AlphaScreen GST-Six1/His-Eya2 binding, biochemical; active compounds read low. activity change, % (test concentration not listed). Q15475+O00167; in the data active = activity change below about -65%; inconclusive = mostly about -30% to -63%
Target sequence (O00167 whole entry, looked up): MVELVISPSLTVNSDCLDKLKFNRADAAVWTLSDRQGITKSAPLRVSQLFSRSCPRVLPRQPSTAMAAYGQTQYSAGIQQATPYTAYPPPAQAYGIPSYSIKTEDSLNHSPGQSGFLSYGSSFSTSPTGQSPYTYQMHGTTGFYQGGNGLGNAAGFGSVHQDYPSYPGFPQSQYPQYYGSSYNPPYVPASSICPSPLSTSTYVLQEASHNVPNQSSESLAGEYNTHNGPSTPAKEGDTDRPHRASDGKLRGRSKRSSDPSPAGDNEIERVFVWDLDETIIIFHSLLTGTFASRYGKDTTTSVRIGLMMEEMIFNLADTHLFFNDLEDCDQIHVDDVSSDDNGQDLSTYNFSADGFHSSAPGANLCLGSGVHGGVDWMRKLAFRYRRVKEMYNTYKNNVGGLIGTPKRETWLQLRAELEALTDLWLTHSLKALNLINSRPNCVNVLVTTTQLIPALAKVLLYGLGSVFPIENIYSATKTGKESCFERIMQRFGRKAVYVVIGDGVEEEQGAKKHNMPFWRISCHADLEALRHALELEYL
Target sequence (Q15475 whole entry, looked up): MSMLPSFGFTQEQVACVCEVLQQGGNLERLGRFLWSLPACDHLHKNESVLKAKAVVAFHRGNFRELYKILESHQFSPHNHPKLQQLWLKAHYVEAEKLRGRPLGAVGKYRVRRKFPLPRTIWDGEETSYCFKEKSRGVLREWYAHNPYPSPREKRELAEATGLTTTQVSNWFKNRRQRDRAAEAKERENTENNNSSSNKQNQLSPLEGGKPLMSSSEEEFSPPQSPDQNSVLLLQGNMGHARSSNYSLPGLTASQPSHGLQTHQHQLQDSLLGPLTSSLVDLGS
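AlphaScreen luminescence read after one hour at 37 °C in darkness. Pin-transferred compounds met GST-Six1 and His-Eya2 protein (5X stock 250 nM/500 nM) plus glutathione donor and Ni-chelate acceptor beads (5X, 50 ug/mL).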
TDP1 inh: TDP1 (human) enzyme inhibition. recombinant TDP1, AlphaScreen DNA substrate cleavage. Potency, µM (top dose mostly 130 µM), for inactives: at the top dose activity change, negative = inhibition, most hits filed as inhibitors. 0.28% of 350,000 active. AID 485290; note: potency is the fitted concentration of half-maximal effect; nearly all actives have a fitted effect of over 40% in size
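Steps: enzyme plus compound, 15 min RT; add biotin/phosphotyrosine-FITC oligonucleotide (15 nM final), react 5 min; add donor/acceptor beads (10 ug/ml final), 10 min; read AlphaScreen. Tdp1 at 1 nM final.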
DT40 TDP1 CPT: growth inhibition of DT40 Tdp1-/-;hTDP1 cells with camptothecin (screen for TDP1 inhibitors); Potency, µM (highest dose often 46.2 µM), for the others: at the highest dose activity change, negative = growth inhibition, hits mostly inhibitors; 12% of 420,000 active; chicken DT40 Tdp1-/-;hTDP1 cells + 20 nM CPT, ATP luminescence, 48 h; note: potency is the fitted concentration of half-maximal effect; nearly all actives have a fitted effect of over 55% in size
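Chicken DT40 Tdp1-/- cells stably complemented with human TDP1 were seeded at 400 cells/well in medium containing 20 nM camptothecin, exposed to pin-transferred compounds, and grown at 37 °C for at least 48 hr. Viability was read as ATP luminescence.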
The depositor's hits bear a star; ? = inconclusive; . = not tested or not shown; [ ] = dose if it differs, or a comment. An excerpt weighted towards active compounds, which were near 18% of everything screened. Unless noted, calls come from the whole dose curve; as a rule, active = well fitted curve in the direction sought with a large enough effect; inconclusive = small, poorly fitted or top-dose-only effect, or another doubt; inactive = no such curve, though single readings can be large; an effect the other way counts as inactive or inconclusive. % is set by controls: 0 for no effect and ±100 for the full control effect.

SMILES	CtBP-E1A inh	DT40 TDP1 no CPT	IL1B secr inh	Six1-Eya2 blk	TDP1 inh	DT40 TDP1 CPT
O=C1/C(=C/c2ccncc2)CCC/C1=C\c1ccncc1	2	0.82µM*	?	-8	6%	2.1µM*
CCOc1nc(CC(C)C)c2c(c1C#N)CC(C)(C)OC2	11	-19%	63	19	4%	0%
Cc1ccc(NCc2cccn2-c2nnc(N3CCC(C(=O)NCc4ccc(F)cc4)CC3)s2)cc1	.	18µM*	.	.	8%	?
CCOC(=O)C[C@H]1c2ccccc2S(=O)(=O)N1Cc1cccc(C(F)(F)F)c1	4	13µM*	23	13	.	?
CCN(C(=O)CCn1cnc2onc(-c3ccc(F)cc3)c2c1=O)c1ccc(OC)cc1	.	18µM*	.	.	2%	16µM*
CCC(CC)C(=O)N1CCN(Cc2ccc3c(c2)OCO3)CC1	-3	-25%	-19	-1	-2%	?
O=C(NC1CCCCC1)C(c1cccc2ccccc12)n1c(=O)c(-c2cc3ccccc3[nH]2)nc2ccccc21 (centres undefined)	30	13µM*	77	33	.	?
COc1cc(/C=C/C(=O)Nc2ccc(OC)c(S(=O)(=O)N3CCOCC3)c2)ccc1OC(F)F	0	16µM*	-20	-26	1%	18µM*
CC1(C)CC(C(=O)Nc2ccccc2)C(=O)O1 (centres undefined)	-12	-18%	-11	2	.	16%
CCOc1ccc(C(=O)N2CCN(c3cccc(Cl)c3)CC2)cc1	.	?	-15	-5	5%	-19%
COc1ccc(OC)c(N2C(=NC(=O)C3CCCCC3)SC3CS(=O)(=O)CC32)c1 (centres undefined)	4	21%	-21	4	2%	-12%
C=CCOn1c(=O)c(-c2ccc(Cl)cc2)[n+]([O-])c2ccccc21	-7	3%	10	3	.	-11%
Cn1c2c(c(=O)n(C)c1=O)CN(CCCN1CCOCC1)CN2	4	-22%	22	2	-2%	-14%
O=C(C1Cc2ccccc2CN1S(=O)(=O)c1ccccc1[N+](=O)[O-])N1CCOCC1 (centres undefined)	4	?	4	-2	1%	21µM*
COCCn1c(=O)cnc2cnc(Nc3ccccc3)nc21	.	15µM*	.	.	.	9.2µM*
COc1ccc(CCNC(=O)C2CCN(Cc3nc(-c4ccc(OC)c(OC)c4)oc3C)CC2)cc1OC	.	?	.	.	-3%	2%
O=C(c1cnn(C(=O)c2ccc(O)cc2)c1)c1ccccc1O	.	.	.	.	0%	.
CCOC(=O)c1cnc2ccc(Br)cc2c1NCCN1CCOCC1	.	21µM*	.	.	.	21µM*
CC(C)c1cc(N2CCOCC2)n2ncc(-c3ccccc3)c2n1	18	?	-6	20	.	0%
O=C(NCCc1c[nH]c2ccccc12)Nc1ccccc1	-4	?	-26	-2	7%	-5%
O=C(CN1C(=O)S/C(=C\c2ccc(-c3cc(C(=O)O)ccc3Cl)o2)C1=O)Nc1ccc2c(c1)OCO2	.	.	.	.	7.9µM*	.
CC(C)Cn1c(SCC(=O)O)nnc1-c1cccc(S(=O)(=O)N2CCOCC2)c1	-11	22%	0	5	-1%	-14%
COc1ccc(-n2ncc(C(=O)N3CCN(Cc4ccccc4)CC3)c2C2CCN(C(=O)OC(C)(C)C)CC2)cc1	.	21µM*	.	.	4%	13µM*
COc1ccc(-c2nc3scc(CCNS(=O)(=O)c4ccccc4F)n3n2)cc1	.	?	.	.	8%	?
COc1ccccc1CNC(=O)CSc1nnc2c(n1)[nH]c1ccc(F)cc12	7	-28%	-1	6	?	?
SMILES	CtBP-E1A inh	DT40 TDP1 no CPT	IL1B secr inh	Six1-Eya2 blk	TDP1 inh	DT40 TDP1 CPT
Cc1ccccc1OCCn1c(CCNC(=O)C(C)C)nc2ccccc21	2	?	11	0	5%	-19%
CCN(c1ccccc1)S(=O)(=O)c1ccc(OC)c(NC(=O)CNCC(C)O)c1 (centres undefined)	0	-19%	0	6	-2%	-22%
O=C(CNC(=O)c1ccccc1Cl)Nc1ccncc1	-1	10%	?	7	-1%[56.1 µM]	-22%
NC1=NC(=Nc2ccc(S(=O)(=O)N3CCOCC3)cc2)c2ccccc21	15	-77%	-51*	16	5%	?
Cc1ccc(S(=O)(=O)Nc2cnc3ccccc3c2)cc1	.	?	30	-3	3%	?
CC(=O)c1ccc(-c2cc(F)cc3c2OC(CNC(=O)c2ccc[n+]([O-])c2)C3)s1 (centres undefined)	.	-10%	.	.	.	1%
NNc1nnc2c3cc(F)ccc3n(CCc3ccccc3)c2n1	-11	16µM*	103	-7	.	?
O=C(Oc1cc(=O)oc2ccccc12)c1ccccc1	2	2.3µM*	17	1	0%	2.6µM*
COc1ccc(NC(=O)c2c(C)oc3ccc(O)c(CN4CCN(Cc5ccccc5)CC4)c23)cc1	.	12µM*	.	.	-2%	21µM*
CCN1CCN(c2nnc(-c3ccccc3)c3ccccc23)CC1	-1	12%	0	4	.	-2%
Cc1ccc(C(=O)N/C(=C\c2ccc(-c3ccc([N+](=O)[O-])cc3)o2)C(=O)NC2CCS(=O)(=O)C2)cc1 (centres undefined)	6	?	-18	-4	0%	21µM*
Cc1sc2nc(CSc3ccccc3)nc(N3CCOCC3)c2c1C	3	?	-14	10	1%	?
COc1cc2nc(N3CCCN(C)CC3)nc(NC3CCOCC3)c2cc1OC	.	7.1µM*	.	.	.	11µM*
C/C(=N\NC(=O)c1cc(-c2cccnc2)nc2ccccc12)c1ccc(O)cc1O	-2	10µM*	49	-74*	-3%	12µM*
COc1ccccc1N1CCN(S(=O)(=O)c2c(C)sc3ncn(CC(=O)N(C)c4ccc(Cl)cc4)c(=O)c23)CC1	.	16µM*	.	.	9%	18µM*
COc1ccc(N2CCN(C(=O)c3cccc(NC(=O)c4nsc5ccccc45)c3)CC2)cc1	.	12µM*	.	.	8%	15µM*
O=C(c1ccco1)N1CCN(C(c2ccccc2Cl)c2nnnn2Cc2cccs2)CC1 (centres undefined)	0	26µM*	-3	4	2%	?
O=C(Nc1ccc(S(=O)(=O)N(Cc2ccccc2)c2ccccc2)cc1)c1ccc(F)cc1	.	6.5µM*	.	.	-3%	23µM*
CC(=O)c1ccc(NC(=O)CSc2cn(CC(=O)N3CCCCCC3)c3ccccc23)cc1	.	?	.	.	5%	?
O=C(NCc1ccccc1)C1CCN(S(=O)(=O)c2ccc(N3CCCC3=O)cc2)CC1	-2	21µM*	-21	5	2%	-20%
CCN(CC)CCNC(=O)c1cc(-c2cccnc2)nc2ccc(S(=O)(=O)N3CCC(C)CC3)cc12	.	?	-99*	-1	3%	?

Bioassay records from PubChem.
